{"source": "PubChem BioAssay (NCATS)", "key": {"[1]": {"system": "Zika virus NS2B-NS3 protease", "test": "Primary screen GU AMC qHTS for Zika virus inhibitors (AID 1347154); also: nearly all actives have a fitted effect of over 70% in size; also: potency is read from the fitted curve at half-maximal effect;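 as to activity change, negative = inhibition: 0% = no-inhibitor control and -100% = no-enzyme control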", "method_in_brief": "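Unlinked Zika NS2B hydrophilic domain–NS3 protease complex at 25 nM in 10 mM Tris-HCl pH 8.0, 0.01% Tween 20, with an AMC peptide substrate. Fluorescence change (340/450 nm) over 15 min at room temperature, normalized to controls, fitted to 4-parameter Hill.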"}, "[2]": {"biological_target": "Lysine-specific demethylase 5B (Homo sapiens) (UniProt Q9UGL1)", "sequence (Q9UGL1 whole entry, looked up)": "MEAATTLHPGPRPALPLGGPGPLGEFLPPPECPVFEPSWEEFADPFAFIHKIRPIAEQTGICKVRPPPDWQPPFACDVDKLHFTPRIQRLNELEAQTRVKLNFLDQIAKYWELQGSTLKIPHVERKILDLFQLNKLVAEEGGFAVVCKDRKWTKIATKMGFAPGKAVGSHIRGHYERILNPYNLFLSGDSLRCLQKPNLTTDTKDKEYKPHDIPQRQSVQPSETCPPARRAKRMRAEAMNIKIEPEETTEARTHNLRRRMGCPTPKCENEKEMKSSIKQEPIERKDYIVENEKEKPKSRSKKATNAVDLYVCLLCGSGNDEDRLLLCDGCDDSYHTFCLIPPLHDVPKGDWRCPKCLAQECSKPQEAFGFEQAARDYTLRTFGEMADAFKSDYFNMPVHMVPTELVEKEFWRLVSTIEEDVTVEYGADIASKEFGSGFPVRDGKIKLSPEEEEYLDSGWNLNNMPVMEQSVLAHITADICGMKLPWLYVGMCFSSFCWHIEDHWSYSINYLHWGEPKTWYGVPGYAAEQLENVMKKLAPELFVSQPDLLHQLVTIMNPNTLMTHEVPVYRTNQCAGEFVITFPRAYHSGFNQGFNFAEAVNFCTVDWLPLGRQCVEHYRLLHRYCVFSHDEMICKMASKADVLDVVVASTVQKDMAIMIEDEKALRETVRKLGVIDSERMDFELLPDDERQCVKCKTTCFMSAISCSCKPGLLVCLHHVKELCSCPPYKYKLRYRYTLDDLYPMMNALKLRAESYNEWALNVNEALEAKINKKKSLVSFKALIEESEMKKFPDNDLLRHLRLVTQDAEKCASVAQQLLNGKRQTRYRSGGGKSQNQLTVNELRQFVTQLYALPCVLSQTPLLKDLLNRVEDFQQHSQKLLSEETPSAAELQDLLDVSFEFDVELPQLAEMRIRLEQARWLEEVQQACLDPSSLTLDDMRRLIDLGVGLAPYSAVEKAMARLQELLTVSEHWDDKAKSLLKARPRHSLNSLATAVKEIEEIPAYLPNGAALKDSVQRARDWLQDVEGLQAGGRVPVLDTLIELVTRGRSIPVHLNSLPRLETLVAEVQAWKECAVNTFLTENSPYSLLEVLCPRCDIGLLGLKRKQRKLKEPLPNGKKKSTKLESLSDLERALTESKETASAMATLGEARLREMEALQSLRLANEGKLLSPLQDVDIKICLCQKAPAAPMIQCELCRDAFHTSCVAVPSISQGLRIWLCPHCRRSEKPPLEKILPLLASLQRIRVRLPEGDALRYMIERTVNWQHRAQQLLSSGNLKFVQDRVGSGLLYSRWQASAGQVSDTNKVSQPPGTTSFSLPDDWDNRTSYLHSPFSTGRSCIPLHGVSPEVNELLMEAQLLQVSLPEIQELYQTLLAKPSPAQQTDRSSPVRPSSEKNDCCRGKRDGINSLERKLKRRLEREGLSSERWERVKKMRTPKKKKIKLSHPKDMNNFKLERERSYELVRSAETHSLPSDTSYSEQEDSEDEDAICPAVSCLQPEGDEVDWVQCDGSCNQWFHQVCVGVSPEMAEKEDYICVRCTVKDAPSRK", "test": "Optimization screen for KDM5B Histone Demethylases FDH coupled qHTS against the LOPAC library (AID 1347166); also: 0% is about no effect", "details": "KDM5B demethylation, FDH-coupled NADH fluorescence (FDH is formaldehyde dehydrogenase); at 57.5 µM (top of the series)", "method_in_brief": "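KDM5BDeltaAP (200nM final) in 50mM HEPES pH 7.5, 0.01% Tween-20 was preincubated with compound for 10 min at room temperature. A substrate mix of 12.5uM H3K4Me3, 25uM a-ketoglutarate, ascorbate, Fe2+, NAD+ and formaldehyde dehydrogenase was then added. NADH fluorescence (340/450 nm) was read initially and after 30 min.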"}, "[3]": {"test": "Vero cells viability qHTS for Zika virus inhibitors (AID 1347167); also: % is scaled to controls: 0 for no effect and ±100 for the full control effect", "method_in_brief": "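qHTS titration; 24-48 h compound exposure, 37 degrees C/5% CO2; DMEM, 4% FBS; CellTiter Glo ATP luminescence.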"}, "[4]": {"test": "Tertiary RLuc qRT-PCR qHTS assay for Zika virus inhibitors (AID 1347169); also: top concentration of the series differs between compounds; % is scaled to controls: 0 for no effect and ±100 for the full control effect; nearly all actives have a fitted effect of over 55% in size", "method_in_brief": "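Luminescence read-out: live-cell Renilla luciferase substrate applied to infected Vero cells, signal measured after 1-1.5 hrs. Cells had received compound before ZIKV-RLuc (Cambodian strain, MOI 1-2) infection and were incubated 48-72 hrs at 37 degrees C.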"}, "[5]": {"test": "ZIKV-mCherry secondary qHTS for Zika virus inhibitors (AID 1347158); also: top concentration of the series differs between compounds", "method_in_brief": "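Percent infection is the share of Hoechst-identified Vero nuclei with mCherry signal above 450 RFU (3 SD over negative controls). Cells were infected with recombinant ZIKV-mCherry at MOI 1 after compound addition and imaged 48–72 h later.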"}, "[6]": {"system": "Zika virus NS2B-NS3 protease (linked)", "test": "384 well plate NINDS AMC confirmatory qHTS for Zika virus inhibitors (AID 1347163); also: nearly all actives have a fitted effect of over 50% in size; also: potency is read from the fitted curve at half-maximal effect;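 as to activity change, negative = inhibition: linked protease at 5 30 or 60 nM final depending on run; fluorescence of AMC released from Ac-VKTGKR-AMC peptide cleaved by the protease; top concentration of the series differs between compounds; 0% = no-inhibitor control and -100% = no-enzyme control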", "method_in_brief": "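Fluorescence at 355/460 nm was read after 25 minutes of cleavage of 30 microM Ac-VKTGKR-AMC at room temperature, in the dark. Before substrate addition, compounds (up to 1 mM final) sat ~15 minutes with 5, 30 or 60 nM linked protease. Signals were normalized to no-enzyme and no-inhibitor wells.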"}, "[7]": {"system": "Zika virus NS2B-NS3 protease (linked construct)", "test": "384 well plate NINDS Rhodamine confirmatory qHTS for Zika virus inhibitors (AID 1347164); also: nearly all actives have a fitted effect of over 65% in size; also: potency is read from the fitted curve at half-maximal effect; as to activity change, negative = inhibition: top concentration of the series differs between compounds", "method_in_brief": "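Fluorescence read at ex 485 nm/em 538 nm, 25 min after adding 10 microM Ac-LKRR-Rd substrate at room temperature in the dark; signal normalized to no-enzyme and no-inhibitor controls. Enzyme final 5, 30 or 60 nM; compounds, ~15 min preincubation.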"}, "[8]": {"test": "Confirmatory screen NINDS Rhodamine qHTS for Zika virus inhibitors (AID 1347161); also: potency is read from the fitted curve at half-maximal effect; nearly all actives have a fitted effect of over 60% in size", "method_in_brief": "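Kinetic fluorescence (Ex 480 nm, Em 540 nm) over 15 min with 1.5 microM Rhodamine110 peptide and 25 nM linked protease.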"}}, "note": "Inconclusive results are not listed. Values without a mark were called inactive. Activity calls are given as the source filed them. Calls follow the shape of the dose curve; as a rule, active = well fitted curve in the direction sought with a large enough effect; inconclusive = small, poorly fitted or top-dose-only effect, or another doubt; inactive = no such curve, though single readings can be large; an effect the other way counts as inactive or inconclusive."}
{"smiles": "Cn1c(=O)c2[nH]c(-c3ccc(S(=O)(=O)O)cc3)nc2n(C)c1=O", "values": [{"measurement": "Potency", "setting": "[1]", "result": "5.32 µM (active)"}, {"measurement": "activity, negative = inhibition", "setting": "[2]", "result": 39.3, "unit": "%"}, {"measurement": "Potency", "setting": "[3]", "result": "inactive"}, {"measurement": "Potency", "setting": "[4]", "result": "inactive"}]}
{"smiles": "O=C(O)C1=CCNCC1", "values": [{"measurement": "Potency", "setting": "[1]", "result": "inactive"}, {"measurement": "activity, negative = inhibition", "setting": "[2]", "result": -12.8, "unit": "%"}]}
{"smiles": "O=C1NC(=O)c2cc(Nc3ccccc3)c(Nc3ccccc3)cc21", "values": [{"measurement": "Potency", "setting": "[5]", "result": "inactive"}, {"measurement": "Potency", "setting": "[6]", "result": "12.6 µM (active)"}, {"measurement": "Potency", "setting": "[7]", "result": "inactive"}, {"measurement": "activity, negative = inhibition", "setting": "[2]", "result": -17.6, "unit": "%"}, {"measurement": "Potency", "setting": "[3]", "result": "inactive"}]}
{"smiles": "Nc1ccc(CCNc2ncnc3c2ncn3C2OC(CO)C(O)C2O)cc1", "note": "(centres undefined)", "values": [{"measurement": "Potency", "setting": "[1]", "result": "inactive"}, {"measurement": "activity, negative = inhibition", "setting": "[2]", "result": -7.72, "unit": "%"}]}
{"smiles": "CCc1ccc2c(-c3cccc(Cl)c3)nc(=O)n(CC)c2n1", "values": [{"measurement": "Potency", "setting": "[1]", "result": "inactive"}, {"measurement": "Potency", "setting": "[3]", "result": "inactive"}]}
{"smiles": "CC(/C=C/c1cccc(Oc2ccc(F)cc2)c1)N(O)C(N)=O", "note": "(centres undefined)", "values": [{"measurement": "Potency", "setting": "[1]", "result": "inactive"}, {"measurement": "activity, negative = inhibition", "setting": "[2]", "result": -9.88, "unit": "%"}]}
{"smiles": "CN[C@H](CC(=O)O)C(=O)O", "values": [{"measurement": "Potency", "setting": "[1]", "result": "inactive"}, {"measurement": "activity, negative = inhibition", "setting": "[2]", "result": -14.8, "unit": "%"}]}
{"smiles": "N=C(N)SCCc1cnc[nH]1", "values": [{"measurement": "Potency", "setting": "[1]", "result": "inactive"}, {"measurement": "activity, negative = inhibition", "setting": "[2]", "result": -14.3, "unit": "%"}]}
{"smiles": "CCCc1c(OCCCOc2ccc(OCC(=O)O)cc2)ccc(C(C)=O)c1O", "values": [{"measurement": "Potency", "setting": "[5]", "result": "inactive"}, {"measurement": "Potency", "setting": "[8]", "result": "3.5 µM (active)"}, {"measurement": "Potency", "setting": "[6]", "result": "355 µM (active)"}, {"measurement": "Potency", "setting": "[7]", "result": "50.1 µM (active)"}, {"measurement": "activity, negative = inhibition", "setting": "[2]", "result": -6.32, "unit": "%"}, {"measurement": "Potency", "setting": "[3]", "result": "inactive"}]}
{"smiles": "CCCC[C@@]1(C2CCCC2)Cc2cc(OCC(=O)O)c(Cl)c(Cl)c2C1=O", "values": [{"measurement": "Potency", "setting": "[8]", "result": "7.82 µM (active)"}, {"measurement": "Potency", "setting": "[3]", "result": "inactive"}]}
{"smiles": "CCCn1c(=O)c2[nH]c(C3CCCC3)nc2n(CCC)c1=O", "values": [{"measurement": "Potency", "setting": "[1]", "result": "inactive"}, {"measurement": "activity, negative = inhibition", "setting": "[2]", "result": -5.16, "unit": "%"}]}
{"smiles": "COc1cc(/C=C(\\C#N)C(=O)Nc2nnc(C(F)(F)F)s2)ccc1OCc1ccc(C(F)(F)F)cc1C(F)(F)F", "values": [{"measurement": "Potency", "setting": "[8]", "result": "1.75 µM (active)"}, {"measurement": "Potency", "setting": "[6]", "result": "inactive"}, {"measurement": "Potency", "setting": "[7]", "result": "14.1 µM (active)"}]}
{"smiles": "CCCCCCCCCCCCCCCCCCOC[C@H](COP(=O)([O-])OCC[N+](C)(C)C)OC", "values": [{"measurement": "activity change, negative = inhibition", "setting": "[1]", "result": "2.23% [at 6.83 µM]"}, {"measurement": "activity, negative = inhibition", "setting": "[2]", "result": 1.42, "unit": "%"}]}
{"smiles": "Clc1nccc2c1ccc1ccccc12", "values": [{"measurement": "activity, negative = inhibition", "setting": "[2]", "result": 2.06, "unit": "%"}]}
{"smiles": "NC(Cc1cccc(-c2ccccc2CP(=O)(O)O)c1)C(=O)O", "note": "(centres undefined)", "values": [{"measurement": "activity, negative = inhibition", "setting": "[2]", "result": -9.93, "unit": "%"}]}
{"smiles": "CC1CCN=C(N)S1", "note": "(centres undefined)", "values": [{"measurement": "activity, negative = inhibition", "setting": "[2]", "result": -2.36, "unit": "%"}]}
